PubChem BioAssay AID1159580 (chemical genetic matrix, 2015)
Several values for one entry are separate records, joined by “and”; a condition that tells them apart may be missing. Equal entries are not always repeated. Among all 5,500 compounds or so, about 2,000 (36%) were called active. About 18% were inconclusive and are not listed. Rule as the data show it: active = normalized growth mostly below about 0.91 (no sharp cut-off); inconclusive = no clear call, values can overlap the other calls; inactive = mostly above about 0.92. Some of the results follow.

Experiment: chemical genetic growth profiling, strain panel (AID 1159580);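 also: tested at 20 µM; growth read once vehicle control cultures reached saturation at 30 °C; 1 = growth at the plate median or of vehicle wells; lower values mean less growth of the strain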
Conditions: S. cerevisiae deletion strains, growth OD

Measured: normalized growth

CCCCC(=O)O[C@H]1CCC2C3CCc4cc(O)ccc4C3CC[C@@]21C (some centres not stated)
inactive: locus YAL021C, strain ccr4, stronger effect = lower value 1.02 | locus YAL026C, strain drs2, stronger effect = lower value 1.02 | locus YAL030W, strain snc1, stronger effect = lower value 1.03 | locus YBL061C, strain skt5, stronger effect = lower value 1.01 | locus YBR009C, strain hhf1, stronger effect = lower value 0.988 | locus YBR021W, strain FUR4, stronger effect = lower value 0.99 | locus YBR023C, strain chs3, stronger effect = lower value 1.01 | locus YBR171W, strain sec66, stronger effect = lower value 1.03 | locus YBR229C, strain ROT2, stronger effect = lower value 0.943 | locus YBR231C, strain swc5, stronger effect = lower value 1.04 | locus YBR279W, strain paf1, stronger effect = lower value 1.01 | locus YCL011C, strain gbp2, stronger effect = lower value 1.01 | locus YCL016C, strain dcc1, stronger effect = lower value 0.979 | locus YCL029C, strain bik1, stronger effect = lower value 0.98 | locus YCL061C, strain MRC1, stronger effect = lower value 1.02 | locus YCL069W, strain vba3, stronger effect = lower value 1.01 | locus YCR088W, strain abp1, stronger effect = lower value 1.01 | locus YDL005C, strain med2, stronger effect = lower value 1.01 | locus YDL035C, strain GPR1, stronger effect = lower value 0.948 | locus YDL040C, strain nat1, stronger effect = lower value 1.02 | locus YDL074C, strain BRE1, stronger effect = lower value 0.926 | locus YDL101C, strain DUN1, stronger effect = lower value 0.98 | locus YDL134C, strain PPH21, stronger effect = lower value 0.954 | locus YDL185W, strain tfp1, stronger effect = lower value 0.988 | locus YDL192W, strain arf1, stronger effect = lower value 1 | locus YDR001C, strain nth1, stronger effect = lower value 1.01 | locus YDR069C, strain doa4, stronger effect = lower value 1.01 | locus YDR101C, strain arx1, stronger effect = lower value 0.953 | locus YDR137W, strain rgp1, stronger effect = lower value 0.973 | locus YDR150W, strain NUM1, stronger effect = lower value 0.988 | locus YDR159W, strain sac3, stronger effect = lower value 0.953 | locus YDR162C, strain NBP2, stronger effect = lower value 0.919 | locus YDR195W, strain ref2 1.03 | locus YDR297W, strain sur2, stronger effect = lower value 1.03 | locus YDR318W, strain mcm21, stronger effect = lower value 0.996 | locus YDR334W, strain swr1, stronger effect = lower value 1.02 | locus YDR335W, strain msn5, stronger effect = lower value 1.02 | locus YDR388W, stronger effect = lower value 0.992 | locus YDR392W, strain spt3, stronger effect = lower value 0.804 | locus YDR502C, strain sam2, stronger effect = lower value 0.995 | locus YEL003W, strain gim4, stronger effect = lower value 1.02 | locus YEL037C, strain rad23, stronger effect = lower value 1.02 | locus YEL061C, strain CIN8 (second series), stronger effect = lower value 1.02 | locus YEL061C, strain CIN8, stronger effect = lower value 0.985 | locus YER015W, strain faa2, stronger effect = lower value 1 | locus YER016W, strain bim1, stronger effect = lower value 1 | locus YER110C, stronger effect = lower value 1.01 | locus YER111C, strain swi4, stronger effect = lower value 1.01 | locus YER155C, strain BEM2 (second series), stronger effect = lower value 1.03 | locus YER155C, strain BEM2, stronger effect = lower value 0.979 | locus YER167W, strain BCK2, stronger effect = lower value 0.979 | locus YFR010W, strain ubp6, stronger effect = lower value 1.04 | locus YGL078C, strain dbp3, stronger effect = lower value 1.01 | locus YGL086W, strain mad1, stronger effect = lower value 0.968 | locus YGL167C, strain pmr1, stronger effect = lower value 1.04 | locus YGL173C, strain kem1, stronger effect = lower value 1.01 | locus YGL227W, strain vid30, stronger effect = lower value 1.01 | locus YGL240W, strain doc1, stronger effect = lower value 1.04 | locus YGL248W, strain PDE1, stronger effect = lower value 0.976 | locus YGL253W, strain hxk2, stronger effect = lower value 0.997 | locus YGR078C, strain PAC10, stronger effect = lower value 0.973 | locus YGR135W, strain pre9, stronger effect = lower value 1.07 | locus YGR252W, strain gcn5, stronger effect = lower value 1.1 | locus YHR013C, strain ard1, stronger effect = lower value 1.03 | locus YHR027C, strain rpn1, stronger effect = lower value 1.02 | locus YHR030C, strain SLT2, stronger effect = lower value 0.98 and 0.996 | locus YHR079C, strain IRE1 (second series), stronger effect = lower value 0.997 | locus YHR079C, strain IRE1, stronger effect = lower value 0.989 | locus YHR094C, strain hxt1, stronger effect = lower value 0.991 | locus YHR129C, strain ARP1, stronger effect = lower value 0.989 | locus YHR142W, strain chs7, stronger effect = lower value 1.01 | locus YHR200W, strain rpn10, stronger effect = lower value 0.998 | locus YIL066C, strain RNR3, stronger effect = lower value 0.961 | locus YIL073C, strain SPO22, stronger effect = lower value 1 | locus YIL125W, strain kgd1, stronger effect = lower value 0.998 | locus YIR030C, strain dcg1, stronger effect = lower value 1.01 | locus YJL092W, strain hpr5, stronger effect = lower value 1.01 | locus YJL095W, strain BCK1 (second series), stronger effect = lower value 1.02 | locus YJL095W, strain BCK1, stronger effect = lower value 0.926 and 0.996 | locus YJL115W, strain asf1, stronger effect = lower value 1.02 | locus YJL129C, strain trk1, stronger effect = lower value 0.996 | locus YJL134W, strain LCB3, stronger effect = lower value 0.982 | locus YJL154C, strain vps35, stronger effect = lower value 1.01 | locus YJL164C, strain tpk1, stronger effect = lower value 0.987 | locus YJL166W, strain qcr8, stronger effect = lower value 1.02 | locus YJL168C, strain set2, stronger effect = lower value 1 | locus YJL187C, strain SWE1 (second series), stronger effect = lower value 0.982 | locus YJL187C, strain SWE1, stronger effect = lower value 1.02 | locus YJR043C, strain POL32, stronger effect = lower value 0.955 | locus YJR066W, strain TOR1, stronger effect = lower value 0.916 | locus YKL009W, strain mrt4, stronger effect = lower value 0.95 | locus YKL068W, stronger effect = lower value 0.989 | locus YKL085W, strain MDH1 (second series), stronger effect = lower value 1.01 | locus YKL085W, strain MDH1, stronger effect = lower value 1.01 | locus YKL160W, strain elf1, stronger effect = lower value 1.01 | locus YKL190W, strain CNB1, stronger effect = lower value 0.992 | locus YKR001C, strain vps1, stronger effect = lower value 0.959 | locus YKR026C, strain gcn3, stronger effect = lower value 1.01 | locus YKR091W, strain srl3, stronger effect = lower value 1.01 | locus YLL001W, strain dnm1, stronger effect = lower value 1.02 | locus YLL026W, stronger effect = lower value 1.02 | locus YLL041C, strain sdh2, stronger effect = lower value 1.02 | locus YLR027C, strain aat2, stronger effect = lower value 1.03 | locus YLR039C, strain RIC1, stronger effect = lower value 0.848 | locus YLR058C, strain SHM2, stronger effect = lower value 0.96 | locus YLR102C, strain apc9, stronger effect = lower value 1.01 | locus YLR113W, strain HOG1, stronger effect = lower value 1.03 | locus YLR221C, strain rsa3, stronger effect = lower value 0.995 | locus YLR258W, strain gsy2, stronger effect = lower value 1 | locus YLR262C, strain YPT6 (second series), stronger effect = lower value 0.974 | locus YLR262C, strain YPT6, stronger effect = lower value 0.749 | locus YLR268W, strain sec22, stronger effect = lower value 0.982 | locus YLR320W, strain mms22, stronger effect = lower value 0.981 | locus YLR330W, strain CHS5, stronger effect = lower value 0.984 | locus YLR342W, strain FKS1 (second series), stronger effect = lower value 0.98 | locus YLR342W, strain FKS1, stronger effect = lower value 0.998 | locus YLR357W, strain rsc2, stronger effect = lower value 0.999 | locus YLR370C, strain arc18, stronger effect = lower value 1.03 | locus YLR371W, strain rom2, stronger effect = lower value 0.985 | locus YLR384C, strain iki3, stronger effect = lower value 1.02 | locus YLR418C, strain cdc73, stronger effect = lower value 1.02 | locus YML016C, strain PPZ1, stronger effect = lower value 0.979 | locus YML032C, strain rad52, stronger effect = lower value 0.987 | locus YML120C, strain ndi1, stronger effect = lower value 1.02 | locus YML124C, strain tub3, stronger effect = lower value 1 | locus YMR058W, strain fet3, stronger effect = lower value 1.02 | locus YMR078C, strain ctf18, stronger effect = lower value 1 | locus YMR125W, strain sto1, stronger effect = lower value 0.999 | locus YMR129W, stronger effect = lower value 1.01 | locus YMR205C, strain PFK2, stronger effect = lower value 0.985 | locus YMR223W, strain ubp8, stronger effect = lower value 1.04 | locus YMR231W, strain pep5, stronger effect = lower value 1.05 | locus YMR307W, strain GAS1, stronger effect = lower value 0.881 | locus YNL067W, strain RPL9B, stronger effect = lower value 0.982 | locus YNL071W, strain lat1, stronger effect = lower value 0.965 | locus YNL128W, strain TEP1, stronger effect = lower value 0.982 | locus YNL183C, strain NPR1, stronger effect = lower value 0.983 | locus YNL209W, strain ssb2, stronger effect = lower value 1.02 | locus YNL233W, strain BNI4, stronger effect = lower value 0.986 | locus YNL248C, strain rpa49, stronger effect = lower value 1.01 | locus YNL250W, strain rad50, stronger effect = lower value 0.984 | locus YNL271C, strain bni1, stronger effect = lower value 1 | locus YNL298W, strain CLA4, stronger effect = lower value 1 | locus YNL307C, strain MCK1, stronger effect = lower value 1 | locus YNL322C, strain KRE1 (second series), stronger effect = lower value 1.01 | locus YNL322C, strain KRE1, stronger effect = lower value 0.998 | locus YNR049C, strain mso1, stronger effect = lower value 1 | locus YNR052C, strain pop2, stronger effect = lower value 1.01 | locus YOL012C, strain htz1 1.24 | locus YOL147C, strain pex11, stronger effect = lower value 1.01 | locus YOR001W, strain rrp6, stronger effect = lower value 1.03 | locus YOR061W, strain CKA2, stronger effect = lower value 0.962 | locus YOR069W, strain VPS5, stronger effect = lower value 0.984 | locus YOR070C, strain gyp1, stronger effect = lower value 1.02 | locus YOR080W, strain dia2, stronger effect = lower value 1.03 | locus YOR083W, strain WHI5, stronger effect = lower value 1 | locus YOR106W, strain vam3, stronger effect = lower value 1.04 | locus YOR136W, strain idh2, stronger effect = lower value 1 | locus YOR144C, strain elg1, stronger effect = lower value 0.999 | locus YOR184W, strain ser1, stronger effect = lower value 0.969 | locus YOR231W, strain MKK1, stronger effect = lower value 1.04 | locus YOR265W, strain rbl2, stronger effect = lower value 1.02 | locus YOR270C, strain vph1, stronger effect = lower value 0.965 | locus YOR290C, strain snf2, stronger effect = lower value 0.988 | locus YOR316C, strain cot1, stronger effect = lower value 0.994 | locus YPL051W, strain arl3, stronger effect = lower value 1.01 | locus YPL055C, strain LGE1, stronger effect = lower value 0.959 | locus YPL078C, strain atp4, stronger effect = lower value 1.03 | locus YPL106C, strain sse1, stronger effect = lower value 1 | locus YPL240C, strain hsp82, stronger effect = lower value 1.01 | locus YPL241C, strain CIN2, stronger effect = lower value 0.975 | locus YPL256C, strain CLN2, stronger effect = lower value 1 | locus YPR119W, strain clb2, stronger effect = lower value 0.998 | locus YPR141C, strain kar3, stronger effect = lower value 0.997 | locus YPR163C, strain tif3, stronger effect = lower value 1.01 | locus YPR167C, strain met16, stronger effect = lower value 1 | strain wtn01, stronger effect = lower value 1.03
